Here are results for 14 compounds from PubChem BioAssay (NCATS).

Structures are written as SMILES. Several values for one entry are separate records, joined by “and”; a condition that tells them apart may be missing. Equal entries are not always repeated. A number with no mark means an inactive call. Inconclusive results are not listed. Activity calls are given as the source filed them. Unless noted, calls come from the whole dose curve; as a rule, active = well fitted curve in the direction sought with a large enough effect; inconclusive = small, poorly fitted or top-dose-only effect, or another doubt; inactive = no such curve, though single readings can be large; an effect the other way counts as inactive or inconclusive.

For assay [1], the target named is Mitogen-activated protein kinase 10 (Mus musculus) (UniProt Q61831). Description: JNK3 AlphaScreen Assay (AID 530; active = well fitted curve in either direction with a large enough effect, not every such curve was filed as active;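 note: kinase came from lysate of stimulated human HepG2 cells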; note: potency is the fitted concentration of half-maximal effect). Particulars: JNK3 lysate, c-Jun phosphorylation; series mostly up to 57.1 µM. An outline of the steps: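 Room-temperature AlphaScreen kinase assay; pre-activated HepG2 lysate as JNK3 source, biotin-GST-cJun(1-79) substrate, 10 uM ATP, compound 15 min preincubation.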

Assay [2] is described as follows: Cell Viability - N2a (AID 540).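 Note: plate controls were DMSO alone for no effect and tamoxifen control for full effect; nearly all actives have a fitted effect of over 45% in size.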 Particulars: N2a mouse neuroblastoma cell viability; activity change, negative = cytotoxicity: at 92.2 µM (top of the series). In short, it runs like this: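 Mouse neuroblastoma N2a cells (1500/well) were preincubated 5 hr at 37 °C, then exposed to compounds for 40 hr at 37 °C in complete medium. Viability was read as intracellular ATP by CellTiter-Glo luminescence; AC50 from Hill fits.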

Assay [3] can be described thus: Cell Viability - NIH 3T3 (AID 541).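 For activity change, negative = cytotoxicity: plate controls were DMSO alone for no effect and tamoxifen positive control for full effect.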 Note: nearly all actives have a fitted effect of over 25% in size. Note: potency is the fitted concentration of half-maximal effect. Particulars: NIH 3T3 cell viability, qHTS; activity change, negative = cytotoxicity: at 92.2 µM (top of the series). An outline of the steps:
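NIH 3T3 mouse embryo fibroblasts (1000 cells/well) were plated in complete medium and treated with compound for 40 hr at 37 °C. Viability was read as intracellular ATP by CellTiter-Glo luminescence; AC50 values came from Hill-equation fits of concentration-response data.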
For orientation: Quantitative high-throughput screening tests each substance at several concentrations.

Assay [4] can be described thus: Cell Viability - HUV-EC-C (AID 542). Note: % is set by controls: 0 for no effect and ±100 for the full control effect; nearly all actives have a fitted effect of over 35% in size. The note with it: HUV-EC-C endothelial cell viability, qHTS; series mostly up to 92.2 µM. An outline of the steps: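 HUV-EC-C normal human vascular endothelial cells, 1000 cells/well, pre-incubated 5 hr at 37 °C, then exposed to compounds for 40 hr at 37 °C in complete medium. Viability measured as intracellular ATP by CellTiter-Glo luminescence; AC50 from Hill fits.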

The nature of assay [5]: Cell Viability - SH-SY5Y (AID 544). Note: nearly all actives have a fitted effect of over 55% in size. Note: potency is the fitted concentration of half-maximal effect. The note with it: SH-SY5Y neuroblastoma cell viability; series mostly up to 92.2 µM. In short, it runs like this:
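Human neuroblastoma SH-SY5Y cells (1500/well) in complete medium were exposed to compounds for 40 hr at 37 °C; intracellular ATP was then quantified by CellTiter-Glo luminescence after 20 min at room temperature. AC50 came from Hill-equation concentration-response fits.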

A short description of assay [6]: Cell Viability - Renal Proximal Tubule (AID 545). Note: nearly all actives have a fitted effect of over 40% in size. The note with it: renal proximal tubule cells viability, primary cells of rat origin; series mostly up to 91.7 µM. In short, it runs like this:
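Rat kidney proximal tubule cells, freshly isolated; 1000 cells/well, 5 hr settle, compound 40 hr 37 °C. CellTiter-Glo 20 min RT, luminescence read. AC50 by standard Hill fit.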

Assay [7] can be described thus: Cell Viability - Mesenchymal (AID 546).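 Note: cells exposed to compound for 40 hours before reading.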 The note with it: mesenchymal cells viability, qHTS; series mostly up to 91.7 µM. An outline of the steps: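 AC50 values reflect the drop in intracellular ATP in a human kidney mesenchymal line derived from normal glomeruli. Treatment lasts 40 hr at 37 °C in complete medium, and the signal comes from CellTiter-Glo luminescence.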

The nature of assay [8]: Cellular Toxicity (caspase-3) HepG2 (AID 654).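 Note: cells exposed to compound for 16 hours before reading; 0% = DMSO alone and 100% = caspase signal from 100 µM tamoxifen.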 Particulars: HepG2 caspase-3 activation, luminescence; series mostly up to 92.2 µM. In short, it runs like this:
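HepG2 cells (1500/well) in complete medium were treated with compounds for 16 hr at 37 °C. Caspase-3/7 activity was then read as luminescence from peptide-aminoluciferin cleavage. AC50 came from Hill fits, normalized to DMSO and 100 uM tamoxifen.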

The nature of assay [9]: Cellular Toxicity (caspase-3) Jurkat (AID 655).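 Note: cells exposed to compound for 16 h at 37 °C before reading.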 The note with it: Jurkat caspase-3 activation, luminescence; series mostly up to 92.2 µM. In short, it runs like this:
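Luminescent caspase-3/7 readout (aminoluciferin substrate cleavage) in human T-cell leukemia Jurkat cells after 16 hr compound exposure. Concentration-response normalized to DMSO and 100 uM tamoxifen; AC50 by standard Hill equation.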

Assay [10] is described as follows: Cellular Toxicity (caspase-3) HUV-EC-C (AID 656). The note with it: HUV-EC-C cells, caspase-3 activation (apoptosis), vehicle = 0, 100 µM tamoxifen = 100%; series mostly up to 92.2 µM. An outline of the steps:
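Luminescent caspase-3/7 activation (aminoluciferin substrate cleavage) in HUV-EC-C cells after 16 hr compound exposure, 37°C. Signal normalized to DMSO basal and 100 uM tamoxifen as 100%; AC50 from concentration-response fitted with the Hill equation.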

Assay [11] can be described thus: Cellular Toxicity (caspase-3) BJ (AID 658). The note with it: BJ fibroblasts, luminescence, normalized: DMSO 0%, staurosporine 100%; series mostly up to 91.7 µM. An outline of the steps: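 Readout: Caspase-Glo 3/7 luminescence increase in BJ cells after 16 hr treatment at 37 °C. Staurosporine and tamoxifen served as positive controls; AC50 values came from Hill modelling of data normalized to DMSO and 10 uM staurosporine.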

Assay [12] in a line: Cellular Toxicity (caspase-3) MRC-5 (AID 659). The note with it: MRC-5 cells, luminescence; Potency: caspase-3 activation; series mostly up to 91.7 µM. In short, it runs like this:
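Concentration-dependent caspase 3/7 activation is measured in human normal lung fibroblasts (MRC-5) following 16-hour treatment. AC50 values come from standard Hill-equation modeling of luminescence normalized to DMSO and 10 uM staurosporine.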

A short description of assay [13]: Cellular Toxicity (caspase-3) Mesangial (AID 660).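 Note: cells exposed to compound for 16 h before the caspase read.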 Particulars: mesangial cells, normalized: DMSO 0%, 100 µM tamoxifen 100%; series mostly up to 91.7 µM. In short, it runs like this: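 Human renal glomerular mesangial cells (1000/well) were treated with compounds for 16 h at 37 °C in complete medium, then caspase 3/7 activity was read by Caspase-Glo luminescence. Data were normalized to DMSO and 100 uM tamoxifen; AC50 from Hill fits.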

The nature of assay [14]: Cellular Toxicity (caspase-3) SK-N-SH (AID 661). The note with it: SK-N-SH caspase-3 activation, qHTS, DMSO as zero, staurosporine as full; series mostly up to 91.7 µM. In short, it runs like this: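 SK-N-SH human neuroblastoma cells (1500/well) were treated with compounds for 16 hr at 37 °C in complete medium; caspase 3/7 activity was read by Caspase-Glo luminescence. AC50 came from Hill fits of data normalized to DMSO and 10 uM staurosporine.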

Assay [15] in a line: Cellular Toxicity (caspase-3) H-4-II-E (AID 663).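 Note: cells exposed to compound for 16 hr before readout.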 The note with it: H-4-II-E rat hepatoma, scaled: DMSO 0%, 100 µM tamoxifen 100%; series mostly up to 92.2 µM. An outline of the steps: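 Apoptosis induction is scored as increased luminescence from caspase 3/7 substrate cleavage in rat hepatoma H-4-II-E cells exposed to compound for 16 hr. Activity is scaled between DMSO and 100 uM tamoxifen.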

A short description of assay [16]: Cellular Toxicity (caspase-3) Hek293 (AID 664).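 Note: cells exposed to compound for 16 h at 37 °C before readout.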 The note with it: HEK293 caspase-3 activation, DMSO = 0%, 100 µM tamoxifen = 100%; series mostly up to 92.2 µM. In short, it runs like this:
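HEK293 cells were exposed to compounds in complete medium for 16 hr at 37 °C, then caspase-3/7 activity was read by Caspase-Glo 3/7 luminescence after 20 min at room temperature. Data normalized to DMSO and 100 uM tamoxifen; AC50 from Hill fits.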

The target in assay [17] is Glucocorticoid receptor (Homo sapiens) (UniProt P04150). In words: GR-GFP Redistribution (AID 450;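 active = compounds whose dose series gives a full or clear partial fitted curve of increased nuclear translocation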; note: potency is the fitted concentration of half-maximal effect). The note with it: U2OS GR-GFP nuclear translocation, laser cytometry, 2 h.
Assay [18] shares this target. Description: GR-EFC Redistribution (AID 451; calls by dose curve; note: potency is the fitted concentration of half-maximal effect). Particulars: CHO-K1 GR-EFC translocation, beta-gal luminescence, 2 h. An outline of the steps: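 Translocation of GR-ED fusion to nuclear EA restores b-gal, read by luminescence after 1 h room-temperature detection. Engineered CHO-K1 biosensor cells, 1,000/well, exposed 2 h at 37 C to titrations up to 46 uM final.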
In assay [19] the target is 3',5'-cyclic-AMP phosphodiesterase 4B (Homo sapiens) (UniProt Q07343). In words: qHTS Assay for Inhibitors of PDE-IV (AID 607; active = well fitted activation curve with a large enough effect in the main read-out, with a control signal flat, not every such curve was filed as active; note: % of control where 0% means no effect). Particulars: HEK293 ACTOne CNG channel cells, membrane potential fluorescence; series mostly up to 22.9 µM. In short, it runs like this: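 Cell-based read-out of cAMP via a modified cyclic nucleotide-gated channel and membrane potential dye (535/590 nm) in HEK293 cells expressing PDE4 endogenously. Compounds tested up to 22.9 uM final; 100 uM RO 20-1724 reference.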
Sequence of 3',5'-cyclic-AMP phosphodiesterase 4B (Homo sapiens) (Q07343 whole entry, looked up): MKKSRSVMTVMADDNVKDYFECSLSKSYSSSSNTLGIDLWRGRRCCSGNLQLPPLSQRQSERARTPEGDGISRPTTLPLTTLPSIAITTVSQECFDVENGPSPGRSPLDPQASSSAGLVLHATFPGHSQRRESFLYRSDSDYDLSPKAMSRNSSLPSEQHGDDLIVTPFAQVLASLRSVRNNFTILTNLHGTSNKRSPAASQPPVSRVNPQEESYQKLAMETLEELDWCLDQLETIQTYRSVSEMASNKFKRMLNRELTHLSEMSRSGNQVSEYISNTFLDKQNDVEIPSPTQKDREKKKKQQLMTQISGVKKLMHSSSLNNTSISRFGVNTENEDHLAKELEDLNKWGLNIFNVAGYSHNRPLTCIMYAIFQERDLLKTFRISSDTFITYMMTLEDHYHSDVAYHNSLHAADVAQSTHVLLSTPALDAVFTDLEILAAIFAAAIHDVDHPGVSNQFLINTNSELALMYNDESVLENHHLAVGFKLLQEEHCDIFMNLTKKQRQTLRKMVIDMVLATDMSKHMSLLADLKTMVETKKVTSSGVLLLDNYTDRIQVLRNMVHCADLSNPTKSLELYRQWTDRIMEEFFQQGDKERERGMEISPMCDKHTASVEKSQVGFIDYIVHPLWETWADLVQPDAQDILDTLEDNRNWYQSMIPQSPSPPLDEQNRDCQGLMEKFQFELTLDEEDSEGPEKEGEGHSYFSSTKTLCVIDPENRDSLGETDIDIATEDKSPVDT

Sequence of Glucocorticoid receptor (Homo sapiens) (P04150 whole entry, looked up, the tested form may be a part): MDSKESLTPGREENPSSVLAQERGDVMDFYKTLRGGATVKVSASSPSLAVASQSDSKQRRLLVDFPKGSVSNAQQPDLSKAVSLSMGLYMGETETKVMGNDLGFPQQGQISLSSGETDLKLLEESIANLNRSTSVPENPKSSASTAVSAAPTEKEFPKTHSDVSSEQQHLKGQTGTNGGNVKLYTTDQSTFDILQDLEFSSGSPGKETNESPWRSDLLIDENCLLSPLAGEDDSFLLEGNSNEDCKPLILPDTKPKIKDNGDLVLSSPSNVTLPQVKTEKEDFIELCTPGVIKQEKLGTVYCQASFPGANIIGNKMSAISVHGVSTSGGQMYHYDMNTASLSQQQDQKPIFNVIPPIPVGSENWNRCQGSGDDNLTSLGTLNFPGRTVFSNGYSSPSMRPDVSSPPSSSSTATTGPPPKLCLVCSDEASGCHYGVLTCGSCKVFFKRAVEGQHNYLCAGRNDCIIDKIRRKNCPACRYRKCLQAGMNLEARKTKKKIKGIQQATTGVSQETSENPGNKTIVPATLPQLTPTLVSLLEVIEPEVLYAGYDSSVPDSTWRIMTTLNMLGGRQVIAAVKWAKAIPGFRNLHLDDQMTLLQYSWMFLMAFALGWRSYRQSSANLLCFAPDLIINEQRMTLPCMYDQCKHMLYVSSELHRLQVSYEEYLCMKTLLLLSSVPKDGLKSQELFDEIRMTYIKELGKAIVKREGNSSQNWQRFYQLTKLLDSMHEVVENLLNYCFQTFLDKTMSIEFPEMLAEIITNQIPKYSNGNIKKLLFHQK

In the case of `CC1(C)[C@@H]2CC[C@@]1(C)C(=O)C2`, the Potency result in [1], in assay [3], in assay [4], in [5], in assay [6] and in assay [8] was “inactive” throughout. The Potency result in assay [9] and in assay [12] was “inactive” throughout. Besides, in assay [2], the activity change, negative = cytotoxicity was 2.78%. Besides, the result in assay [7], in assay [10], in assay [11], in assay [13], in assay [14] and in [15] was inactive. Further, the outcome in [16] was inactive.

For the compound `C=Cc1c(C)c2cc3[nH]c(cc4nc(cc5nc(cc1[nH]2)C(C)=C5CCC(=O)O)C(CCC(=O)O)=C4C)c(C)c3C=C`, the Potency in assay [17] is greater than 46 µM; in assay [18], greater than 46 µM; in assay [1] it was 0.398 µM [activator] (active). Besides, the compound was called inactive in assay [19].

For the compound `N=c1c[n+](N2CCOCC2)[n-]o1`, the Potency in assay [17] is > 46 µM and > 20.6 µM; in assay [18] it was greater than 46 µM. Besides, the Potency result in [1] was “inactive”. Also, in assay [19], the result was inactive.

Regarding `O=C(O)CN1C(=O)c2cccc3cccc(c23)C1=O`, in [1], the Potency entry was “inactive”.

Regarding `CC12CCC(CC1)C(C)(C)O2`, the Potency result in assay [1], in assay [3], in assay [4], in assay [5], in [6] and in assay [8] was “inactive” throughout. In addition, the Potency entry in [9] and in assay [12] was “inactive” throughout. Further, the activity change, negative = cytotoxicity in assay [2] is -7.51%. Also, the call in assay [7], in assay [10], in [11], in [13], in assay [14] and in assay [15] was inactive. Moreover, in assay [16], the result was inactive.

Take `CCCCCCCCCCCCOS(=O)(=O)O`: the Potency result in [1], in [3], in assay [4], in assay [5], in [6] and in [8] was “inactive” in each case. Further, the Potency entry in [9] and in assay [12] was “inactive” in each case. Further, the activity change, negative = cytotoxicity in [2] is -3.87% and -0.403%. The call in [7], in assay [10], in assay [11], in assay [13], in assay [14] and in [15] was inactive. Also, in assay [16], the compound was called inactive.

In the case of `CCCCN1CCCC[C@H]1C(=O)Nc1c(C)cccc1C`, the Potency result in [1] is “inactive”. Also, the outcome in assay [19] was inactive.

Regarding `C[C@]12C[C@H](O)[C@H]3[C@@H](CCC4=CC(=O)CC[C@@]43C)[C@@H]1CC[C@@H]2C(=O)CO`, the Potency in assay [17] is 0.00593 µM (active). Further, the Potency result in [4], in [5], in assay [8], in [9] and in [12] was “inactive” in each case. The call in [7], in [10], in [11], in [13], in assay [14] and in assay [15] was inactive. In assay [16], the result was inactive.

In the case of `CCCCCCCCCCCCCCCC(=O)NCCO`, the Potency result in assay [1] was “inactive”. Also, the compound was classed as inactive in assay [19].

For `NC(=O)c1ncn([C@@H]2O[C@H](CO)[C@@H](O)[C@H]2O)n1`, the Potency result in assay [1], in [4], in assay [6], in [8], in [9] and in assay [12] was “inactive” in each case. Also, the Potency was 25.1 µM (active) in [3] and 31.6 µM (active) in assay [5]. The compound was classed as inactive in [7], in [10], in assay [11], in assay [13], in [14] and in [15]. In addition, in assay [16], the outcome was inactive.

Turning to `c1ccc2c(CC3=NCCN3)cccc2c1`, in assay [1], the Potency result was “inactive”. For the same compound, in [19], the compound was called inactive.

Turning to `Nc1cc(=O)[nH]c(N)n1`, the compound was classed as inactive in [19].

Turning to `NCCNCCNCCNCCN`, the Potency entry in assay [1], in assay [3], in assay [4], in assay [5], in assay [6] and in assay [8] was “inactive” each time. Further, the Potency entry in assay [9] and in assay [12] was “inactive” in each case. Moreover, the activity change, negative = cytotoxicity in [2] is -2.82%. The call in assay [7], in [10], in assay [11], in assay [13], in assay [14] and in assay [15] was inactive. Also, in assay [16], the compound was classed as inactive.

For `Cc1cc2nc3c(=O)[nH]c(=O)nc-3n(C[C@H](O)[C@H](O)[C@H](O)CO)c2cc1C`, the Potency entry in assay [1], in assay [3], in assay [4], in assay [5], in assay [6] and in assay [8] was “inactive” in each case. For the same compound, the Potency result in assay [9] and in [12] was “inactive” each time. In assay [2], the activity change, negative = cytotoxicity was 0.316%. Moreover, the outcome in assay [7], in [10], in assay [11], in [13], in assay [14] and in assay [15] was inactive. Besides, the compound was called inactive in assay [16].
